# Most compounds without a hit are left out; they make up all but 12% or so of the library.
# Pf growth 48h: Primary qHTS for delayed death inhibitors of the malarial parasite plastid, 48 hour incubation. P. falciparum luciferase growth in erythrocytes, 48 h. Potency, µM (top dose mostly 28.7 µM), for the others: at the highest dose activity change, negative = inhibition, hits mostly inhibitors. 310,000 compounds, 5.9% hits; also: % is scaled to controls: 0 for no effect and ±100 for the full control effect
#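 Firefly luciferase activity from engineered P. falciparum reports growth; inhibitors lower the luminescent signal. Cultures contained 2% hematocrit erythrocytes at 0.1% final parasitemia.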
# HCV inhibitor: qHTS Assay for Inhibitors of Hepatitis C Virus (HCV); Huh7.5.1 HCVcc-Cre infection, luciferase reporter, 44 h; Potency, µM (doses to about 41.8 µM), for the others: at the top dose activity change, negative = inhibition, actives largely listed as inhibitors; 340,000 compounds, 3.4% hits; AID 651820, 2012; also: % is scaled to controls: 0 for no effect and ±100 for the full control effect
#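 Cells (1,000/well) were plated 4 h before compound, then infected with HCVcc-Cre virus (~0.5 moi). After 44 h further culture, infection was read as luciferase luminescence following a 15 min substrate incubation at room temperature.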
# AMA1-RON2 inh: qHTS for Inhibitors of AMA1-RON; Towards Development of Antimalarial Drug Lead: Primary Screen | AlphaScreen AMA1-biotinylated RON2 peptide binding | Plasmodium falciparum AMA1 (3D7) - RON2 peptide interaction | Potency, µM (series often up to 58.2 µM), without a hit: top-dose activity change, negative = inhibition, usual class: inhibitors | 360,000 compounds, 0.2% hits;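 also: 0% = vehicle wells and -100% = peptide control; nearly all actives have a fitted effect of over 45% in size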
#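 AMA1 (3D7) with his tag at 25 nM final met compounds first, then biotinylated RON2 peptide at 25 nM; detection used donor plus acceptor beads, 10 µg/mL apiece, read by AlphaScreen after 30 min at room temperature.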
# NS1 inh: qHTS Assay for Inhibitors of Influenza NS1 Protein Function; 270,000 compounds, 0.4% hits; Potency, µM (titrated, usually from 46.1 µM), without a hit: top-dose activity, positive = more growth; AID 2326, 2010; calls by dose curve; also: actives are rising curves; nearly all actives have a fitted effect of over 50% in size
#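 Recovery from NS1-induced slow growth read by OD600 in budding yeast switched to galactose assay medium (pH 6.0, -URA) at 1:100 dilution. Compound 23 nl per well; the matching strain lacking NS1 serves as control.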
# Pf growth 96h: Primary qHTS for delayed death inhibitors of the malarial parasite plastid, 96 hour incubation. 320,000 compounds, 6.9% hits. AID 504834, 2011. P. falciparum luciferase reporter growth, 96 h. Potency, µM (doses to about 28.7 µM), inactives show top-dose activity change, negative = inhibition, usual class: inhibitors; also: % is scaled to controls: 0 for no effect and ±100 for the full control effect
#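 Plates of compound plus infected erythrocytes (2% hematocrit, 0.05% parasitemia final) incubate 96 hours, 37 C, 5% CO2. Detection reagent added; reduced luminescence from the parasites' luciferase reporter flags inhibition.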
# SARS PLpro yeast: qHTS of Yeast-based Assay for SARS-CoV PLP; Potency, µM (series often up to 32.9 µM), without a hit: top-dose activity, positive = growth rescue, hits mostly activators; S. cerevisiae expressing SARS-CoV PLpro, growth rescue; 330,000 compounds, 0.19% hits; calls by dose curve; also: 0% is about no effect; nearly all actives have a fitted effect of over 55% in size
# The depositor's hits bear a star; i = inactive; ? = inconclusive; nt = no result given; [ ] = another dose, or the depositor's remark. Unless noted, calls follow the shape of the dose curve; as a rule, active = well fitted curve in the direction sought with a large enough effect; inconclusive = small, poorly fitted or top-dose-only effect, or another doubt; inactive = no such curve, though single readings can be large; an effect the other way counts as inactive or inconclusive. Potency is read from the fitted curve at half-maximal effect.
SMILES,Pf growth 48h,HCV inhibitor,AMA1-RON2 inh,NS1 inh,Pf growth 96h,SARS PLpro yeast
COc1ccc(-c2nc(NC(=O)c3ccco3)sc2C)cc1,nt,nt,-9%,nt,nt,nt
CN1CC(=O)Nc2ccccc2C1=O,32%,6%,14%,0%,-6%,0%
CN(C)CCNC(=O)COc1ccc(C23CC4CC(CC(C4)C2)C3)cc1,-4%[5.75 µM],11µM*,-12%,nt,52%,-1%
CCOc1ccc(CN(CCO)CCO)cc1C(=O)OC,8%,7%,3%,-2%,2.1µM*,3%
NC(=O)c1cn(C2OC(CO)C(O)C2O)c2ncnc(N)c12 (centres undefined),0.1µM*,?,20%,-3%,0.12µM*,0%
O=C(NC1CCCCC1)C(c1ccncc1)N(Cc1ccc(F)cc1)C(=O)c1ccccn1 (centres undefined),-15%,0%,10%,5%,-15%,?
CCS(=O)(=O)c1nc(S(=O)(=O)c2ccc(Cl)cc2)c(N2CCc3ccccc3C2)s1,9.3µM*,-28%,9%,27%,2.9µM*,-8%
COc1ccc(C)cc1NS(=O)(=O)c1ccccc1,nt,-7%,5%,nt,nt,nt
COc1ccc(N=C2NC(=O)/C(=C/c3ccco3)S2)cc1,?,-23%,-12%,-4%,9.3µM*,-2%
COc1ccccc1NC(=O)COc1cc(Br)c(CNCCCN2CCOCC2)cc1OC,?,11µM*,0%,nt,12%,-1%
COc1cc(CNc2ccc(S(N)(=O)=O)cc2)ccc1OCc1ccccc1F,nt,11µM*,-9%,nt,nt,nt
CC(C)CC1NC(=O)C(CCCN)NC(=O)C(C(C)C)NC(=O)C2CCCN2C(=O)C(Cc2ccccc2)NC(=O)C(CC(C)C)NC(=O)C(CCCN)NC(=O)C(C(C)C)NC(=O)C2CCCN2C(=O)C(Cc2ccccc2)NC1=O (centres undefined),-99%,nt,nt,nt,2.4µM*,nt
CCc1cccc(CC)c1NC(=O)CSc1nc2ccc(N3C(=O)C4C5C=CC(C5)C4C3=O)cc2s1 (centres undefined),0%,11µM*,-9%,13%,nt,0%
Cc1ccc(C)n1-c1ccc(N2CCOCC2)cc1,10µM*,?,-25%,?,?,0%
Cc1ccc(C)c(OCc2cc(C(=O)NC(c3ccccn3)C(F)(F)F)no2)c1 (centres undefined),nt,?,45%,nt,nt,nt
CCOc1ccc(S(=O)(=O)N2CCCCC2)cc1NC(=O)Cc1ccsc1,10µM*,?,3%[11.6 µM],nt,12µM*,9%
O=C(NCCCN1CCOCC1)C(=O)c1c[nH]c2ccccc12,2%,4%,5%,8%,-11%,12%
O=C(Nc1ccc(Oc2ccccc2)nc1)C1CCN(Cc2ccccc2)CC1,-16%,?,5%,-4%,-27%,-3%
C/C(=N/Nc1ccnc2cc(Cl)ccc12)c1ccc(N)cc1,0.83µM*,?,?,nt,0.47µM*,-5%
Cc1noc(C)c1NC(=O)N(C)C[C@H]1OCCCC[C@@H](C)Oc2ccc(NS(=O)(=O)c3ccccc3)cc2C(=O)N([C@H](C)CO)C[C@@H]1C,nt,nt,1%,nt,nt,nt
CC(C)CCCC(C)C1CC(=O)C2=C3CCC4CC(O)CCC4(C)C3CCC21C (centres undefined),-22%,nt,nt,nt,?,nt
CC(NCCCOc1cccc2ccccc12)c1ccccc1 (centres undefined),?,?,-8%,-32%,?,-4%
Fc1ccc(NC(=S)NCc2cccs2)cc1,7%,1%,-6%,-16%,0%,25%
CC1(c2ccccc2)CC(C)(C)N2C(=O)Cc3cccc1c32 (centres undefined),15µM*,12%,4%,nt,42%[5.75 µM],-3%
Cc1ccc(CNC(=O)CCC2CCCN(Cc3c(C)nn(C(C)C)c3C)C2)o1 (centres undefined),-3%,6%,-2%,7%,8.3µM*,0%
SMILES,Pf growth 48h,HCV inhibitor,AMA1-RON2 inh,NS1 inh,Pf growth 96h,SARS PLpro yeast
COc1ccc(C2=CSC3=C(C(=O)c4cccc(S(=O)(=O)N(C)C)c4)CCN23)cc1,nt,-20%,0%,16%,8.3µM*,-7%
Cc1cc(C)cc(N(CC(=O)NC2CCCCC2)C(=O)CCCC(=O)Nc2ccccn2)c1,?,-10%,-7%,-5%,8%,9%
Oc1ccc(CN2CCCCC2)c2cccnc12,?,6.3µM*,-95%,11%,-1%,-77%
Cc1cc(C)c(-c2csc(NC(=O)C3=NN(c4ccccc4)C(=O)CC3)n2)c(C)c1,?,-22%,23%,?,9.3µM*,7%
Cc1cc2c3c(c1)C1(C(=O)N3C(C)(C)CC2C)C(C#N)=C(N)OC2=C1C(=O)CC(C)(C)C2 (centres undefined),12µM*,-8%,-8%,2%,?,4%
CC1Cc2nc(SCC(=O)NCC3CCCO3)n(-c3ccc(F)cc3)c(=O)c2S1 (centres undefined),8.3µM*,28%,-8%,-8%,3.7µM*,-3%
Cn1c(=O)c2ncn(CC(=O)N/N=C/C=C/c3ccccc3)c2n(C)c1=O,49%,1%,14%,-6%,428%,-4%
CC(C)(C)CC(C)(C)c1ccc(OCCO)cc1,-27%,nt,nt,nt,?,nt
CN(CC(=O)NCCc1ccccc1)S(=O)(=O)c1cccc2nsnc12,-14%,?,14%,8%,8.3µM*,15%
COc1ccc(NC(=O)c2ccsc2NC(C)=O)cc1,126%,-3%,1%,nt,181%,-8%
CC(NS(=O)(=O)c1ccccc1Cl)C1CC2CCC1C2 (centres undefined),-33%,7%,-5%,-14%,-2%,-4%
Cc1ccc(C)c(NC(=O)CSc2ccc(S(=O)(=O)N3CCCC3)cn2)c1,?,-29%,6%,nt,-23%,1%[6.58 µM]
O=C(N/N=C/C(Cl)=C/c1ccccc1)c1ccccc1F,-35%,-3%,-4%,-32%,?,-7%
COc1ccc(NC(=S)NNC(=O)COc2ccc(Cl)cc2Cl)cc1,12%,?,21%,17%,52%,-16%

# Screening results from PubChem BioAssay.
